# Bioassay records from PubChem.
# HEK cytotox – kills HEK 293 cells; hit rate 6.6% among 94,000; HEK 293 viability, ATP luminescence (CellTiter-Glo), 48-72 h; Potency, µM (doses to about 115 µM), for inactives: at the top dose activity change, negative = cytotoxicity, most hits filed as inhibitors; AID 1345083; note: nearly all actives have a fitted effect of over 60% in size
#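 ATP-coupled CellTiter-Glo luminescence served as viability read-out, recorded 10 min after reagent addition at room temperature. HEK 293 cells, 250 cells/well, had been incubated with pintool-transferred compound for 48 or 72 hr at 37 degree Celsius.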
# 3T3 cytotox – cytotoxic compounds in NIH 3T3 cells; hit rate 4.3% among 94,000; NIH 3T3 viability, CellTiter-Glo ATP luminescence, 48-72 h; Potency, µM (series often up to 96.7 µM), for the others: at the highest dose activity change, negative = cytotoxicity, hits mostly inhibitors; note: nearly all actives have a fitted effect of over 55% in size
#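 Cytotoxicity is measured as loss of cellular ATP: NIH 3T3 cells (400/well) are exposed to compound for 48 or 72 hr at 37 °C, then CellTiter-Glo luminescence is imaged after 10 min at room temperature.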
# GPT2 inh – blocks human glutamate pyruvate transaminase 2 | Potency, µM (highest dose often 57.7 µM), for the others: top-dose activity change, negative = inhibition, actives largely listed as inhibitors | Recombinant GPT2, coupled pyruvate oxidase/HRP Amplex Red fluorescence | Q8TD30 | hit rate 0.25% among 100,000; note: nearly all actives have a fitted effect of over 60% in size
# Target sequence (Q8TD30 whole entry, looked up): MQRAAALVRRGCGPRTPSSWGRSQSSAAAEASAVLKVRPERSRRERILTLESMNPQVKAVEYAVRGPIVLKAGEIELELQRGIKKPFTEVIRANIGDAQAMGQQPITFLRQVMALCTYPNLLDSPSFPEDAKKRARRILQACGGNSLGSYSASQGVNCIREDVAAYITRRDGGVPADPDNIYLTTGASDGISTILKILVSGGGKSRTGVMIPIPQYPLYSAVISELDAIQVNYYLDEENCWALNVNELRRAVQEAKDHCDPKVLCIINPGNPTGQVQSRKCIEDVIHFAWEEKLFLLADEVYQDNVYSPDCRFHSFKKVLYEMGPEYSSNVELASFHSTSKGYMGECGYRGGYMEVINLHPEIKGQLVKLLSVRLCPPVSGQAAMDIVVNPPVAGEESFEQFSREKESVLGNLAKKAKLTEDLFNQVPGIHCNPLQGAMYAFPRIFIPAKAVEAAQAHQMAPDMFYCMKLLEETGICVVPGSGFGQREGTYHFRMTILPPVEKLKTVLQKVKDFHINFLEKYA
#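 Recombinant GPT2 (10ng/uL) with 250uM a-KG and 2mM L-alanine, 30 min at room temperature, in HEPES pH 7.5 buffer. Pyruvate detected by pyruvate oxidase/HRP/Amplex Red fluorescence after 30 min in the dark; AOA (50uM) as positive control.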
# FLuc inh – blocks purified firefly luciferase enzyme activity | AID 1347043 | hit rate 2.5% among 76,000 | Potency, µM (top dose mostly 115 µM), most hits filed as inhibitors | P08659 | purified P. pyralis luciferase, luminescence, biochemical; note: nearly all actives have a fitted effect of over 65% in size
#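 Inhibitors were tested against purified firefly luciferase in a biochemical, low-substrate format (both substrates at 10uM) and luminescence measured with a CCD imager.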
# hNpr1 antagonist – human Npr1 receptor antagonism | P16066 | hit rate 1.6% among 76,000 | Potency, µM (top dose mostly 46.3 µM), without a hit: at the highest dose activity change, negative = inhibition, most hits filed as inhibitors | HEK293 hNpr1 GloSensor cGMP, ANP-stimulated luminescence; calls by dose curve; note: nearly all actives have a fitted effect of over 60% in size
#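 Compound pre-incubated 30 min at room temperature on GloSensor-loaded HEK293 cells stably carrying hNpr1 and the pGS-40F cGMP biosensor. Stimulation uses hNppA at 0.1 nM final; luminescence is taken at baseline and 20 min post-agonist.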
# An asterisk follows results filed as active; i = inactive; ? = inconclusive; · = no result given; [ ] = dose if it differs, or a comment. Most compounds without a hit are left out; they make up all but 10% or so of the library. Unless noted, calls come from the whole dose curve; as a rule, active = well fitted curve in the direction sought with a large enough effect; inconclusive = small, poorly fitted or top-dose-only effect, or another doubt; inactive = no such curve, though single readings can be large; an effect the other way counts as inactive or inconclusive. % is set by controls: 0 for no effect and ±100 for the full control effect; potency is the fitted concentration of half-maximal effect.
SMILES,HEK cytotox,3T3 cytotox,GPT2 inh,FLuc inh,hNpr1 antagonist
Cc1noc2c(NCCN(C)C)cc(-c3cccc(C(F)(F)F)c3)nc12,32µM*,32µM*,-13%[88.5 µM],i,5%[70.6 µM]
O=C1Nc2ccc(-c3ccccc3)cc2C(=O)N2CCN(C(=O)c3cccnc3)C[C@H]12,-24%[172 µM],-27%[174 µM],-43%[88.5 µM],i,0%[70.6 µM]
O=C(NCCc1ccc(Cl)cc1)c1cc(-c2cccs2)c2cccn2n1,45µM*,?,-4%,·,·
O=C(Nc1cccc(Cl)c1)C1CCCCN1Cc1ccc(-c2cccs2)cc1 (stereo unspecified),28µM*,?,-4%,·,·
C=C(C)CN(C)C(=O)c1cc(CN2CCC(Cc3ccccc3)CC2)on1,89µM*,-28%,-12%,i,-4%
Cc1noc(C)c1-c1cccc(CCOc2cnc3c(ccn3CC(=O)O)c2)c1,?,50µM*,-14%[88.5 µM],i,-2%[70.6 µM]
C[C@@H](Nc1cc(NS(=O)(=O)N2CCC2)nc(SCc2cccc(F)c2F)n1)[C@@H](O)CO,·,·,i,·,·
COc1ccc2[nH]c3c(c2c1)CCNC31CCN(S(=O)(=O)c2cccnc2)CC1,25µM*,?,-16%,i,8%
O=C(c1cc(Cl)ccc1F)N1CCC(Cc2nc(-c3cnccn3)no2)CC1,?,?,i,i,0%
COc1ccc(NC(=O)c2cc3c(N4CCSCC4)nc(C)cn3n2)cc1,6%,-3%,i,i,-1%
O=C(NC1CCN(Cc2ccc(-c3ccsc3)cc2)C1)c1ccc(C(F)(F)F)cc1 (stereo unspecified),-30%,-29%,i,·,·
COc1cccc(CNC(=O)CNC(=O)c2cccc(-c3ccc(SC)cc3)c2)c1,22µM*,-34%,?,·,·
Cc1nnc(-c2cc(-c3cnn(C)c3)ccn2)n1C1CCCCC1,2%[172 µM],?,-10%[88.5 µM],i,0%[70.6 µM]
O=C(c1c[nH]c2ncccc12)N1CCOCC1,2%[230 µM],-1%[174 µM],i,i,-3%[70.6 µM]
COc1ccc(CN2CC(CNc3ccccc3)C3(C2)CN(c2ccccc2)C3)cc1O (stereo unspecified),40µM*,28µM*,?,i,-8%[70.6 µM]
CCOC(=O)c1[nH]ncc1C1CC(=O)Nc2n[nH]c(-c3ccccc3)c21 (stereo unspecified),-17%,-26%,2%,i,-2%
O=C(NCc1ccc2c(c1)OCO2)C1CCCCN1Cc1ccc(-c2ccsc2)cc1 (stereo unspecified),22µM*,13µM*,4%,·,·
COCC(=O)N1CCC2(CC1)OC(=O)N(Cc1ccc(O)cc1)C2(C)c1ccccc1 (stereo unspecified),i,?,1%[88.5 µM],i,4%[70.6 µM]
NC[C@H]1O[C@H](Cc2cc(-c3cccc(O)c3)on2)CC[C@@H]1O,3%[172 µM],i,i,56µM*,2.5µM*
CCC(=O)N1CCc2c(sc3ncnc(NCCc4ccccc4)c23)C1,?,?,i,i,2%
COC(=O)[C@@H]1Cc2c([nH]c3ccccc23)[C@H]2C[C@@H](NCCNC(C)=O)C[C@@H](c3ccc(C)cc3)N21,28µM*,28µM*,-4%,i,-12%
CC(C)NC(=O)N1C[C@@H]2C[C@H]1C(=O)N(C)c1ccccc1O2,i,0%[138 µM],4%[88.5 µM],i,4%[70.6 µM]
COc1cc(OC)cc(C(=O)NC2CCN(c3cc(-c4cccs4)[nH]n3)C2)c1 (stereo unspecified),?,?,?,i,-24%
COc1ccc(-c2ccc3nnc(CNC(=O)c4ccc(C)cc4C)n3n2)cc1,-4%,-4%,-3%,i,-1%
O=C(c1cccc(Cl)c1)N1CCCC(C(=O)N2CCC(c3ccccc3)CC2)C1 (stereo unspecified),?,?,-4%,·,·
SMILES,HEK cytotox,3T3 cytotox,GPT2 inh,FLuc inh,hNpr1 antagonist
CCC(=O)N1CCN(c2nc3c(s2)CC(C(=O)NCc2ccccc2)CC3)CC1 (stereo unspecified),?,-26%,i,i,-1%
Cc1c(-c2ccccc2)[nH]c2c(CNC(=O)CN3C(=O)CNC3=O)cc(Cl)cc12,?,?,i,10µM*,2%
COCCC(=O)N1CCC2(CC1)C(OC)CN2c1cccc(F)c1 (stereo unspecified),4%,2%,i,i,1%
Cn1cnc2cc(-c3ccc(N4CCOCC4)cc3)cc(C(=O)NCc3cccnc3)c21,1%[172 µM],89µM*,i,i,-1%[70.6 µM]
Cc1noc2nc(C(C)C)cc(C(=O)NC3CCCc4c3[nH]c3c(Cl)cccc43)c12 (stereo unspecified),35µM*,?,-7%,i,-2%
Cn1cccc1C(=O)N1CCCC(n2cc(-c3nc(-c4ccccc4)no3)nn2)C1 (stereo unspecified),?,?,4%,79µM*,?
O=C(c1ccccc1)N1CCCC(c2nc(C3CCOCC3)no2)C1 (stereo unspecified),4%,-3%,i,i,-9%
COc1cccc(NC(=O)c2ccc3c(c2)NC(C)(COc2ccc4[nH]ccc4c2)CO3)c1 (stereo unspecified),25µM*,13µM*,-7%,i,-22%
COc1ccc(-c2cc(N3CCCC(NC(=O)c4cc(C)cc(C)c4)C3)n[nH]2)cc1 (stereo unspecified),45µM*,40µM*,?,?,-17%
O=[S+]1([O-])NC2(CCN(Cc3ccc(C(F)(F)F)cc3)C2)CNc2ccccc21 (stereo unspecified),45µM*,?,i,i,?
COCC(=O)N[C@H]1C[C@H]2C(=O)Nc3ccc(-c4ccsc4)cc3C(=O)N2C1,-1%[172 µM],-22%[174 µM],1%[88.5 µM],i,-1%[70.6 µM]
O=C(Cc1ccccc1Cl)N1CCCN(c2cc(-c3ccccc3)[nH]n2)CC1,?,?,?,i,-9%
CCNC(=O)N1CCC(c2nnc(CN3CCCC3)n2CC)CC1,i,i,3%[11.5 µM],i,2%
Cc1ccc(NC(=O)Cn2c(N3CCCCC3)nc(C)c(C)c2=O)cc1C,22µM*,?,-1%,i,-1%
O=C(N[C@H]1CCN2C(=O)c3cc(-c4cccc(C(F)(F)F)c4)ccc3NC(=O)[C@H]12)C1CCCC1,?,?,-6%,i,0%
CCN1c2cc(C(=O)Nc3ccc(F)c(C)c3)ccc2C(=O)N2CCCCCC21 (stereo unspecified),40µM*,?,3%,i,-18%
O=C1NCc2ccccc2CC12CCN(Cc1ccc(F)c(Cl)c1)C2 (stereo unspecified),?,?,4%,·,·
CSc1ccc(-c2cccc(CN3CCC(NC(=O)Nc4ccc(Cl)cc4)CC3)c2)cc1,22µM*,13µM*,·,·,·
COc1ccccc1C(=O)N1CCC2(C1)C(=NC1CCCC1)NC(=O)N2c1cc(F)cc(F)c1 (stereo unspecified),i,i,i,·,·
CC1(c2ccccc2)N(Cc2ccc(O)cc2)C(=O)OC12CCN(CC1CC1)CC2 (stereo unspecified),?,79µM*,i,i,-8%[70.6 µM]
